Pf growth 96h: Primary qHTS for delayed death inhibitors of the malarial parasite plastid, 96 hour incubation | P. falciparum luciferase reporter growth, 96 h | Potency, µM (series often up to 28.7 µM), actives largely listed as inhibitors | 6.9% of 320,000 active
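Cell-based qHTS: luciferase-tagged P. falciparum in erythrocytes (2% hematocrit, 0.05% parasitemia final) incubated with compounds for 96 hours, 37 C, 5% CO2; luciferase detection reagent then added and luminescence measured.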
SARS PLP yeast: qHTS of Yeast-based Assay for SARS-CoV PLP; S. cerevisiae expressing SARS-CoV PLpro, growth rescue; Potency, µM (top dose mostly 32.9 µM), hits mostly activators; 0.19% of 330,000 active; calls by dose curve; further: nearly all actives have a fitted effect of over 55% in size
HCV inhibitor: qHTS Assay for Inhibitors of Hepatitis C Virus (HCV) | Huh7.5.1 HCVcc-Cre infection, luciferase reporter, 44 h | Potency, µM (highest dose often 41.8 µM), actives largely listed as inhibitors | 3.4% of 340,000 active | AID 651820, 2012
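Seed cells (1,000/well) for 4 h; treat with compound and infect with HCVcc-Cre, moi about 0.5. Incubate 44 h, then detect luciferase activity.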
Pf growth 48h: Primary qHTS for delayed death inhibitors of the malarial parasite plastid, 48 hour incubation; P. falciparum luciferase growth in erythrocytes, 48 h; Potency, µM (top dose mostly 28.7 µM), actives largely listed as inhibitors; 5.9% of 310,000 active
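Luciferase-expressing P. falciparum in infected erythrocytes (2% hematocrit, 0.1% parasitemia final) in RPMI 1640/0.5% Albumax were exposed to compound for 48 hours at 37 C, 5% CO2; growth read as luminescence.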
NS1 inh: qHTS Assay for Inhibitors of Influenza NS1 Protein Function; Potency, µM (titrated, usually from 46.1 µM); 0.4% of 270,000 active; AID 2326, 2010; calls by dose curve; further: actives are rising curves; nearly all actives have a fitted effect of over 50% in size
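Compounds were scored for reversing the slow growth caused by influenza A NS1 in S. cerevisiae, measured by optical density at 600 nm. Assay medium contained 2% galactose at pH 6.0; NS1-free yeast of the same strain were the positive control.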
AMA1-RON2 inh: qHTS for Inhibitors of AMA1-RON; Towards Development of Antimalarial Drug Lead: Primary Screen; AlphaScreen AMA1-biotinylated RON2 peptide binding; AID 720542, 2013; Potency, µM (top dose mostly 58.2 µM), actives largely listed as inhibitors; Plasmodium falciparum AMA1 (3D7) - RON2 peptide interaction; 0.2% of 360,000 active; further: nearly all actives have a fitted effect of over 45% in size
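AMA1 (3D7) with his tag at 25 nM final met compounds first, then biotinylated RON2 peptide at 25 nM; detection used donor plus acceptor beads, 10 µg/mL apiece, read by AlphaScreen after 30 min at room temperature.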
Each line names hits and unclear results; the compound was inactive in the other large screens. Sampled rows, rich in hits. Any-hit rate of the full collection: about 12%. Unless noted, the call rests on the fitted dose curve; in most records, active means well fitted curve in the direction sought with a large enough effect; inconclusive means small, poorly fitted or top-dose-only effect, or another doubt; inactive means no such curve, though single readings can be large; an effect the other way counts as inactive or inconclusive.

COC(=O)CCCC(=O)N1CCC(n2nccc2NC(=O)CCOc2ccccc2)CC1	Pf growth 96h inconclusive
Cc1ccc(N=C2C(=O)Nc3c(C)cccc32)cc1	Pf growth 96h 10µM
COc1ccc(NS(=O)(=O)c2ccc(N3CCOCC3)c(NC(=O)c3ccc(OC)cc3)c2)cc1	Pf growth 96h 11.7µM, HCV inhibitor inconclusive, NS1 inh inconclusive
COC(=O)C1CCN(C(=O)COC(=O)c2oc3ccc(OC)cc3c2C)CC1	none
Cc1ccc(-c2nc3c(c(SCC(=O)N4CCOCC4)n2)COC(C)(C)C3)cc1	none (no result: Pf growth 96h, SARS PLP yeast, Pf growth 48h, NS1 inh)
CCC(CC)CN1CCN=C1Nc1ccccc1	Pf growth 48h inconclusive (no result: NS1 inh)
CCCCOc1ccc(S(=O)(=O)N2CCCCCC2)cc1	Pf growth 96h 12µM
O=C(Nn1cnnc1)c1ccccc1Cl	Pf growth 96h 8.3µM, NS1 inh inconclusive
CCOC(=O)c1c(C)oc2c1c(C(c1cccnc1)N1CCOCC1)c(O)c1ccccc12 (centres undefined)	HCV inhibitor inconclusive
CC(C)(C)OC(=O)N1CCC[C@H]1C(=O)N/N=C/c1cccc2nccnc12	Pf growth 96h inconclusive, Pf growth 48h 15µM
Cc1cc(C)c(CN2CCN(C(=O)CC[C@H]3O[C@@H](n4ccc(=O)[nH]c4=O)[C@H](O)[C@@H]3O)CC2)c(C)c1	none (no result: Pf growth 96h, SARS PLP yeast, HCV inhibitor, Pf growth 48h, NS1 inh)
Cc1ccc(C)c(NC(=O)C[n+]2ccccc2)c1	Pf growth 96h inconclusive
CC(C)C(NC(=O)C(c1ccccc1)c1ccccc1)c1nc2ccccc2[nH]1 (centres undefined)	Pf growth 48h 9.28µM (no result: Pf growth 96h)
COc1cc2[nH]c(=S)n(Cc3ccc(C)cc3)c(=O)c2cc1OC	Pf growth 96h 10µM (no result: NS1 inh)
COc1c(C)cc(C(O)c2ncc(-c3ccc4ccccc4c3)[nH]2)cc1C (centres undefined)	none (no result: Pf growth 96h, SARS PLP yeast, HCV inhibitor, Pf growth 48h, NS1 inh)
CN(C(=O)c1ccc2c(c1)SC1=NS(=O)(=O)CCN12)C(c1ccccc1)c1ccccc1	Pf growth 96h 12µM, Pf growth 48h 12µM
Cc1ccc(NC(=O)N(Cc2ccc3c(c2)OCO3)Cc2cc3cc4c(cc3[nH]c2=O)OCCO4)cc1	HCV inhibitor inconclusive, Pf growth 48h 1.3µM (no result: Pf growth 96h)
CC(C)/C(C=O)=C(/NC1CCCCC1)c1ccccc1	none (no result: Pf growth 96h, SARS PLP yeast, Pf growth 48h, NS1 inh)
COc1ccc(OC)c(C2CC(=O)Nc3c2c(=O)[nH]c2ncnn32)c1 (centres undefined)	none
Cc1ccccc1OCC(O)CN(CCO)Cc1ccccc1 (centres undefined)	Pf growth 96h inconclusive, Pf growth 48h inconclusive (no result: NS1 inh)
CC(C)(C)c1ccc(S(=O)(=O)N2CCCCC2)cc1	Pf growth 96h 12µM, Pf growth 48h inconclusive
O=C(/C=C/c1cn(-c2ccccc2)nc1-c1cccs1)NCCN1CCOCC1	Pf growth 96h inconclusive, HCV inhibitor 14µM, Pf growth 48h inconclusive
CNS(=O)(=O)c1cn(CC(=O)N(C)Cc2ccccc2)cc1S(=O)(=O)NC	none
O=C(Nc1nc2ccccc2c(=O)s1)c1ccco1	Pf growth 48h 2.08µM
C[C@@H]1C(=O)O[C@H]2[C@H](O)[C@@]34[C@H]5C[C@@H](C(C)(C)C)[C@]36[C@@H](OC(=O)[C@@H]6O)O[C@@]4(C(=O)O5)[C@@]12O	none
Cc1c(C(=O)Nc2cccc(N(C)S(C)(=O)=O)c2)cccc1[N+](=O)[O-]	none
O=C(c1cn(-c2ccccc2)nc1-c1cccs1)N1CCN(c2ccccc2)CC1	HCV inhibitor 7.1µM
Oc1ccc2c3c1O[C@H]1c4oc5ccccc5c4C[C@@]4(O)[C@@H](C2)N(CC2CC2)CC[C@]314	Pf growth 96h 4.7µM, Pf growth 48h inconclusive
CC(C)(C)C(=O)Nc1cccc(S(=O)(=O)NC2=NCCC2)c1	HCV inhibitor inconclusive (no result: NS1 inh)
CCOC(=O)[C@]12CCCC=C1N(CCc1ccc(OC)c(OC)c1)C(=O)[C@H](CC(=O)NCc1ccc(C)o1)C2	none (no result: Pf growth 96h, SARS PLP yeast, HCV inhibitor, Pf growth 48h, NS1 inh)
COc1ccc(N(C(=O)c2snc(C(N)=O)c2N)C(C(=O)NCc2ccccc2)c2ccc(F)cc2)c(OC)c1 (centres undefined)	HCV inhibitor inconclusive, Pf growth 48h 10.4µM
COc1ccc(NC(=O)Nc2nnc(Cc3ccc(OC)c(OC)c3)s2)cc1	Pf growth 96h 11.7µM
CCOC(=O)c1c(C)c(C)n(Cc2ccc(OC)c(OC)c2)c1C	Pf growth 96h inconclusive, HCV inhibitor inconclusive, Pf growth 48h 8.3µM
CCC(C)NS(=O)(=O)c1ccc(S(=O)(=O)Nc2cc3c(cc2C(C)=O)OCO3)cc1 (centres undefined)	Pf growth 96h 9.28µM, HCV inhibitor 14.1µM
CCN(CC)CCNC(=O)CCCCn1c(=S)[nH]c2c([nH]c3ccc(OC)cc32)c1=O	Pf growth 96h inconclusive, Pf growth 48h 9.3µM
Cc1cccc(Cn2cc(/C=C/[N+](=O)[O-])c3ccccc32)c1	HCV inhibitor inconclusive, Pf growth 48h 3.7µM
COc1ccc(NC(=O)N2CCCC2C(=O)Nc2ccccc2F)cc1 (centres undefined)	Pf growth 96h 2.62µM
Cc1ccc(S(=O)(=O)NCCCCCC(=O)Nc2nccs2)cc1	Pf growth 48h 13µM
CC1(C(=O)NS(=O)(=O)c2cccc(F)c2)CCN1C(=O)c1ccccc1 (centres undefined)	none (no result: Pf growth 96h, SARS PLP yeast, HCV inhibitor, Pf growth 48h, NS1 inh)
Cc1ccc2nc(Cl)c(/C=N/n3c(C)nnc3C)cc2c1	none (no result: NS1 inh)
CNC(=O)/C(=C\c1ccc2c(c1)OCO2)NC(=O)c1ccc(Br)cc1	none
O=c1oc2cc(Oc3ccc(C(F)(F)F)cc3[N+](=O)[O-])ccc2c2c1CCC2	SARS PLP yeast inconclusive, HCV inhibitor inconclusive
Cc1nnc(SC(C)C)n(N)c1=O	none (no result: NS1 inh)
CCOC(=O)c1c(S(=O)(=O)NCCc2ccc(OC)c(OC)c2)c(C)n(C)c1C	Pf growth 96h inconclusive
O=C(Nc1cccnc1)c1cn(-c2ccccc2)nc1-c1cccs1	HCV inhibitor inconclusive, Pf growth 48h 0.59µM
